The nature of test [1]: NCATS anti-infectives library activity on HEK293 viability as a counter-qHTS vs the C. elegans viability qHTS (AID 1745854). Further: on the % scale 0 is the no-effect control and ±100 the full control effect. The procedure, abridged:
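HEK293 cells, 1500 per well, exposed 24 hr at 37C in 5% CO2 to compounds in a 1:5 titration, up to 41.7 uM final. Viability read as CellTiter-Glo luminescence after 10 min at room temperature.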
In general terms: qHTS replaces the single test concentration by a dilution series.

In test [2] the target is Catechol O-methyltransferase (Homo sapiens) (UniProt P21964). Nature of the test: Confirmatory Screen for Target Class Profiling of Small Molecule Inhibitors of Methyltransferases (AID 1745852; calls by dose curve; further: potency means the concentration at half of the fitted maximal effect). As to conditions: MTase-Glo luminescence, SAH detection, recombinant enzyme; measured here: COMT max response; stronger effect = lower value.
Test [3] concerns the target Guanidinoacetate N-methyltransferase (Homo sapiens) (UniProt Q14353). The test is described as above. The note with it: activity change, negative = inhibition: at 57.3 µM (top of the series) unless noted.
The target of test [4] is Nicotinamide N-methyltransferase (Homo sapiens) (UniProt P40261). The description is as above. As to conditions: MTase-Glo luminescence, SAH detection, recombinant enzyme; measured here: NNMT max response; stronger effect = lower value.
For test [5], the target named is Phenylethanolamine N-methyltransferase (Homo sapiens) (UniProt P11086). Described as above. As to conditions: MTase-Glo luminescence, SAH detection, recombinant enzyme; measured here: PNMT max response; stronger effect = lower value.

Our source for the outcome, activity and Potency values is PubChem BioAssay (NCATS).

Inconclusive results are not listed. Active and inactive are the calls of the source. Unless noted, the call rests on the fitted dose curve; in most records, active means well fitted cell-killing curve with a large enough effect; inconclusive means small, poorly fitted or top-dose-only effect; inactive means flat fitted curve, though single readings scatter.

Phenylethanolamine N-methyltransferase (Homo sapiens), sequence (P11086 whole entry, looked up): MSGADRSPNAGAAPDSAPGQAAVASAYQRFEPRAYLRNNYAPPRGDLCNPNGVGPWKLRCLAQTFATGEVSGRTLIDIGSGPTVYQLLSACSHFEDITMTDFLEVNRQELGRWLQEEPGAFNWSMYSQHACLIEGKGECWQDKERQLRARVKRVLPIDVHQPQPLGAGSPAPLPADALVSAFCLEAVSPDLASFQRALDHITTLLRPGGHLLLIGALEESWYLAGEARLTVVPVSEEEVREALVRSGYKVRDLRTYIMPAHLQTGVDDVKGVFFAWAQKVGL
Nicotinamide N-methyltransferase (Homo sapiens), sequence (P40261 whole entry, looked up): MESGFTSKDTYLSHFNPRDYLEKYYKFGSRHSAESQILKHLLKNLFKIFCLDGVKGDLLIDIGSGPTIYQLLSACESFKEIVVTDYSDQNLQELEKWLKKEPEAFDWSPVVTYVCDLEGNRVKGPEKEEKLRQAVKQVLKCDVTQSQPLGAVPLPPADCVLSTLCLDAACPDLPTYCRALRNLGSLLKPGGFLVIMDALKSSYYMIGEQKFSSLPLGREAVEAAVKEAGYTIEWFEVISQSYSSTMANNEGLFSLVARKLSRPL
Catechol O-methyltransferase (Homo sapiens), sequence (P21964 whole entry, looked up): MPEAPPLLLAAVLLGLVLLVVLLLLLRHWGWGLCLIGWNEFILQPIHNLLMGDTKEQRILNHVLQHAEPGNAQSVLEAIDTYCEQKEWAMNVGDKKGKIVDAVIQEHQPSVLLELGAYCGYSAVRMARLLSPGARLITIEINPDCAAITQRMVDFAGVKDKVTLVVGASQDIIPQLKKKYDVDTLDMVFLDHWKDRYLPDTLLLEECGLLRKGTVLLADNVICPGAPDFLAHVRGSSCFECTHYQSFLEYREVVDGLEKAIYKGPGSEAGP

`CCOc1nc2cccc(C(=O)O)c2n1Cc1ccc(-c2ccccc2-c2noc(=O)[nH]2)cc1`: the outcome in test [1] is “inactive”.

On to `O=C(O)C[C@H](O)C[C@H](O)/C=C/c1c(C2CC2)nc2ccccc2c1-c1ccc(F)cc1`, for which, in test [1], the outcome was “inactive”.

With `CCc1nc(C(N)=O)c(Nc2ccc(N3CCC(N4CCN(C)CC4)CC3)c(OC)c2)nc1NC1CCOCC1`, the values for the activity in test [2], in test [4] and in test [5] were -34.5%, -16.4% and -59.8%, respectively. Also, in test [3], the Potency is 26.6 µM (active).
